SW480 rereplic: DNA re-replication induction in SW480 cells; SW480 DNA re-replication, Hoechst DNA content imaging, 48 h; Potency, µM (highest dose often 46.1 µM), actives largely listed as activators; 1.8% of 340,000 active; note: nearly all actives have a fitted effect of over 55% in size
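Image-based read-out: total Hoechst fluorescence of nuclei (405 nm excitation, 500-530 nm emission), with hits raising the fraction of high-intensity nuclei. SW480 colon cells incubated 48 hr with compounds at 37 C.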
ELG1 DNA repair: blocks ELG1-dependent DNA repair in HEK293T cells. AID 504467. Potency, µM (highest dose often 46.1 µM), hits mostly inhibitors. 2.3% of 330,000 active. HEK293T ELG1-luciferase reporter, luminescence, 16 h; DNA damage induced by 5-fluorouridine; note: nearly all actives have a fitted effect of over 55% in size
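Quantitative HTS, concentration-response format. 2,000 cells/well co-treated with 5-fluorouridine and compound, 16 hr in 5% CO2 at 37 °C; ONE-Glo luminescence read after 30 min.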
VP16 counter: Gal4-VP16 reporter inhibition counter-screen | Drosophila S2 Gal4-VP16 UAS-luciferase, luminescence, 20 h | Potency, µM (highest dose often 53.6 µM), most hits filed as inhibitors | 3.5% of 310,000 active;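 note: Gal4-VP16 expression switched on by copper sulfate through the metallothionein promoter; nearly all actives have a fitted effect of over 50% in size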
MCF10A rerep: DNA re-replication induction in MCF 10a cells; MCF 10A DNA re-replication, Hoechst nuclear intensity, 48 h; Potency, µM (titrated, usually from 46.1 µM), usual class: activators; 2.9% of 350,000 active; AID 624296; note: nearly all actives have a fitted effect of over 50% in size
RORgamma inh: inhibitors of mouse ROR gamma transcriptional activity; P51450; Drosophila S2 Gal4-RORgamma UAS-luciferase reporter, 20 h; Potency, µM (series often up to 53.6 µM), hits mostly inhibitors; 5.4% of 310,000 active; AID 2551; note: nearly all actives have a fitted effect of over 60% in size
Target sequence (P51450 whole entry, looked up, the tested form may be a part): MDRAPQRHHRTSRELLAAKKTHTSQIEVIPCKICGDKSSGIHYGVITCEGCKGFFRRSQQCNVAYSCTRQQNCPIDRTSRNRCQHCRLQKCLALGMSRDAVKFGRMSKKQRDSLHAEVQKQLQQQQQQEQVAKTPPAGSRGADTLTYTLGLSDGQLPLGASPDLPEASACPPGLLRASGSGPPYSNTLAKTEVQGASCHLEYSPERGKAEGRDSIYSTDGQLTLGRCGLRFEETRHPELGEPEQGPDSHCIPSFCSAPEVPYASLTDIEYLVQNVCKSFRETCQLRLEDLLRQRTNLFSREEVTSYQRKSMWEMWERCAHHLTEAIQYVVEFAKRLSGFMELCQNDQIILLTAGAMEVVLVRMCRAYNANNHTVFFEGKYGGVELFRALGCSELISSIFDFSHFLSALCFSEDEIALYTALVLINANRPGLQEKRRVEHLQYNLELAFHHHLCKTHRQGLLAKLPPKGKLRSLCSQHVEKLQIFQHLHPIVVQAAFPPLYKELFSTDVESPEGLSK
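Compounds are pin-transferred onto Drosophila Schneider cells expressing a copper-inducible Gal4–ROR gamma transactivation domain fusion. After 1 hr, copper sulfate is added to 700 uM final; luciferase is read 20 hr later.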
Numbers stand for hits; - = inactive; ? = inconclusive; . = no result given; [ ] = remark or other dose. Compounds with a hit are over-represented: about 10% of the library has one in this group of screens. Calls come from the whole dose curve; as a rule, active = well fitted curve in the direction sought with a large enough effect; inconclusive = small, poorly fitted or top-dose-only effect, or another doubt; inactive = no such curve, though single readings can be large; an effect the other way counts as inactive or inconclusive.

SMILES	SW480 rereplic	ELG1 DNA repair	VP16 counter	MCF10A rerep	RORgamma inh
COc1ccc(CN(C)c2ncnc3sccc23)c(OC)c1OC	?	9.2µM	-	?	-
COc1ccc(NC(=O)c2nc(S(=O)(=O)Cc3cccc(C)c3)ncc2Cl)c(OC)c1	-	?	7.9µM	?	?
Cc1nc2ccccn2c1C(=O)N/N=C/c1cc(C)n(-c2ccc(Cl)cc2)c1C	-	?	13µM	-	20µM
Cc1nc(SCC(=O)N(C)C2(C#N)CCCCC2)c2ccccc2n1	-	?	.	?	.
CCC1=Nc2cc(C(=O)NCCCOC)ccc2Sc2ccccc21	1.3µM	?	-	?	?
CNC(=S)NNC(=O)c1sc2cc(C(F)(F)F)cnc2c1-c1cccnc1	-	-	-	?	18µM
CCc1ccc(NC(=O)N(Cc2ccco2)C(C)c2cccs2)cc1 (configuration not stated)	-	-	-	?	?
CCCc1nc2ccc(NC(=O)NCCC(=O)OCC)cc2c(=O)n1Cc1ccc(Cl)cc1	-	21µM	-	-	-
NCCC1CN(C(=O)OCc2ccccc2)c2ccccc21 (configuration not stated)	10.3µM	.	.	-	.
O=C(O)CCC(=O)Nc1ccc(N2CCCCCC2)cc1	-	?	-	-	2.51µM
CC1CN(c2ccc([N+](=O)[O-])c(NCCOc3ccccc3)c2)CC(C)N1 (configuration not stated)	-	-	-	-	-
COC(=O)C(Cc1ccccc1)NC(=O)CNC(=O)c1ccc(Br)o1 (configuration not stated)	-	-	.	-	.
O=C(CNC(=O)c1cccc(F)c1)N/N=C/c1cc(Br)ccc1OCc1ccccc1	-	?	-	?	-
COc1ccc(C(=O)NNC(=O)C2CCCO2)cc1 (configuration not stated)	-	-	-	-	-
O=C(NN=C1CCCC1)c1cc(Br)ccc1O	-	-	?	-	?
CCOC(=O)c1ccc(N2CCOCC2)c(NC(=O)c2c(-c3ccccc3)noc2C)c1	21µM	-	-	10µM	-
Cc1cc(=O)oc2cc(OCC(=O)N3CCN(C(=O)C4COc5ccccc5O4)CC3)c(Cl)cc12 (configuration not stated)	-	?	?	-	-
Cc1ccc(C(NC(=O)NC(C)c2ccccc2)C(Cl)(Cl)Cl)cc1F (configuration not stated)	?	?	?	14.6µM	-
Cc1ccc(/C=N/NC(=O)NC2CCCCC2)o1	-	?	-	-	-
COc1cc(C2CC(=O)c3c([nH]c(C(=O)OCCOC(C)C)c3C)C2)cc(OC)c1OC (configuration not stated)	-	10µM	?	-	?
O=C(N/N=C/c1ccccc1O)C1CC(=O)N(c2ccc(F)cc2)C1 (configuration not stated)	?	?	6.31µM	-	2.82µM
CC1=C[C@H](C)[C@H](c2c(F)cccc2Cl)CC1=O	?	-	-	-	-
COc1ccc(CN(C(=O)c2ccc3c(c2)OCCO3)C(C(=O)NC2CCCCC2)c2ccc3ncccc3c2)cc1 (configuration not stated)	-	-	-	13µM	?
CC(C)CNC(=S)NC(=O)c1ccc([N+](=O)[O-])cc1	-	?	14.1µM	-	4.47µM
CNC(=S)N/N=C/c1cccc(OCc2ccccc2F)c1	-	?	4.5µM	-	2.2µM
SMILES	SW480 rereplic	ELG1 DNA repair	VP16 counter	MCF10A rerep	RORgamma inh
COCCN1C(=O)c2ccccc2C(C(=O)N2CCN(c3ccccn3)CC2)C1c1ccc(F)cc1 (configuration not stated)	-	-	-	-	-
N#Cc1c2n(c3c(=S)nc[nH]c13)CCCCC2	-	?	17.8µM	?	3.55µM
C=CCOc1c(Br)cc(/C=N/Nc2ccc(C(=O)O)cc2)cc1OCC	-	?	?	?	?
C[C@H](NC(=O)C1CC(=O)N(c2ccc3c(c2)OCO3)C1)C(=O)NC1CCCCC1 (some centres not stated)	-	-	-	-	-
O=S(=O)(c1ccccc1)N(CC1CO1)c1cccc2ccccc12 (configuration not stated)	21µM	-	-	?	?
CC(=O)N(c1nc(/C=C\C(=O)O)cs1)c1ccccc1F	-	-	-	-	-
COc1ccc(C(=O)N/N=C/c2c(CO)cnc(C)c2O)cc1	-	13µM	-	-	?
COc1ccccc1C(CNC(=O)c1cccc(S(=O)(=O)N2c3ccccc3CC2C)c1)N(C)C (configuration not stated)	-	.	.	?	.
CC(=O)Nc1ccc(C(=O)COC(=O)C2CC2C)c(F)c1 (configuration not stated)	-	?	.	-	.
COc1ccc(CNC(=O)Cc2nn(C)c(=O)c3ccccc23)cc1	-	-	8.91µM	-	?
O=C(NN=Cc1ccc(OC(F)F)cc1)c1ccc(NS(=O)(=O)c2cccs2)cc1	?	-	.	-	.
O=C(CCN1CCOCC1)N/N=C/c1cc(Br)cc(Br)c1O	-	?	5µM	?	1.4µM
O=C(CN1C(=O)NC(c2ccc(F)cc2)C1=O)NC1CCCCC1 (configuration not stated)	-	-	.	-	.
S=c1[nH]c2ccccc2n2c(=S)[nH]nc12	-	-	-	-	-
CCOC(=O)c1c(NC(=S)Nc2cccc(C)c2)sc2c1CC(C)(C)SC2	-	-	2µM	-	2µM
CC(C)=CCCC(C)CN1CCC(n2nccc2NC(=O)c2ccc3c(c2)OCO3)CC1 (configuration not stated)	?	-	-	-	-
Cc1ccc(C)c(OCC(=O)Nc2cccc(S(=O)(=O)NC3=NCCCCC3)c2)c1	-	?	-	-	-
COc1cc(NC(C)CCCN)c2ncccc2c1 (configuration not stated)	?	-	-	-	-
O=C(N=Nc1c(O)n(C2OC(=O)c3ccccc32)c2ccccc12)c1ccc(O)cc1 (configuration not stated)	-	?	2.82µM	-	2.82µM
O=C1CCCN1CC(O)CS(=O)(=O)Cc1ccc(Cl)cc1Cl (configuration not stated)	-	-	-	-	-
O=C(/C=C/c1ccc(N2CCC(c3ccccc3)=N2)cc1)c1ccccc1	?	?	-	6.51µM	-
CCN(C(=O)CSc1nc2cc(S(=O)(=O)N(CC)CC)ccc2n1CC)C1CCS(=O)(=O)C1 (configuration not stated)	-	?	.	-	.
CNC(=O)CCC(=O)Nc1ccc(C(=O)OC)cc1	-	-	-	-	-
Cc1ccc(C(=O)N/N=C(\CC(C)C)c2ccccc2)cc1	23µM	-	?	-	?
N#CC1=C(N)SC(N)=C(C#N)C1CCc1ccccc1	-	?	?	?	7.9µM
Cc1cc(Cl)ccc1NC(=S)NCc1ccc(S(N)(=O)=O)cc1	-	-	-	-	-
CCOC(=O)C1CCCN(C/C(O)=C(\C#N)c2nc(-c3ccc(Cl)cc3)cs2)C1 (configuration not stated)	-	-	?	-	22µM
